What all share (test): NCI-60 one-dose screen, 48 h (100 = growth as untreated, 0 = no growth, -100 = all killed)
Common to all, as to details: 10 µM unless noted

Assay [1] relates to NCI-H23 lung.
The subject of assay [2] is NCI-H226 lung.
The test system of assay [3] is NCI-H322M lung.
The subject of assay [4] is HOP-62 NSCLC.
The subject of assay [5] is NCI-H460 lung.
The test system of assay [6] is NCI-H522 lung.
For assay [7], the system named is A549/ATCC NSCLC.
In assay [8] the test system is 786-0 renal.
Assay [9] has as its system DU-145 prostate.
The subject of assay [10] is K-562 leukemia.
Assay [11] deals with MALME-3M melanoma.
In assay [12] the test system is MDA-MB-231 breast.
The test system of assay [13] is RXF 393 renal.
The subject of assay [14] is SF-268 CNS.
The subject of assay [15] is SF-295 CNS.
For assay [16], the system named is SF-539 CNS.
Assay [17] deals with UACC-257 melanoma.
For assay [18], the system named is M14 melanoma.
In assay [19] the test system is COLO 205 colon.
Assay [20] relates to HOP-92 NSCLC.

This note sets out measurements from PubChem BioAssay (NCI).

Molecules are shown by their SMILES. This is part of a sample that, as a whole, favours compounds with a hit. Of some 83,000 tested, about 20% had one in any assay.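 96-well plates, one dose, 48 hours. Percent growth reported; active if below 10.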 Unmarked numbers belong to inactive results. Active and inactive are the calls of the source.

Consider `COC(=O)c1cc(N=C2NC(=O)/C(=C/C=C/c3ccccc3)S2)ccc1O`, for which the growth in assay [1] is 37.2%; in assay [2] it was 37.5%; in assay [3], 47.2%; in assay [4], 44.5%; in [5], 12.1%; in assay [6], 19.4%. The growth in [7] was 30.8%; in [8], 20.4%; in assay [9], 16.8%; in assay [10], 14.4%; in [11] it was 65.3%; in assay [12], 54.7%. For the same compound, the growth in assay [13] is -12.8% (active); in [14], 61.7%; in [15], 20.3%; in assay [16], 12.4%; in assay [17] it was 70.9%; in assay [18], 11.3%.

In the case of `COc1ccc(-c2cc(-c3ccc(Cl)cc3)c(C#N)c(=O)n2Cc2ccc(C(=O)Nc3ccccc3N)cc2)cc1`, the growth was 77.2% in [1]; 81.2% in assay [2]; 89.3% in assay [3]; 71.6% in assay [4]; 94.6% in [5]; 53.9% in [6]. Also, the growth in [7] is 109%; in assay [8], 90.3%; in [19] it was 95.8%; in assay [9], 101%; in assay [10], 46.2%; in [11] it was 74.1%. Moreover, the growth in assay [12] was 67.2%; in assay [13], 54.5%; in assay [14] it was 73.4%; in [15], 61.1%; in assay [16], 74%; in assay [17], 105%.

On to `COc1ccc(NC(=O)c2sc3nc(C)c(C(=O)/C=C/c4ccccc4)cc3c2N)cc1`, for which the growth in [1] was 63%; in assay [2], 65.6%; in assay [3] it was 13.1%; in assay [4], 60.8%; in assay [5], 6.63% (active); in assay [6], 41.7%. Moreover, the growth in assay [7] is 34%; in [8] it was 2.08% (active); in assay [19] it was 72.8%; in assay [9], 26.5%; in assay [10] it was 14.4%; in assay [11], 97.3%. Also, the growth in assay [12] is 60.8%; in assay [13] it was -1.08% (active); in assay [14], 28.7%; in assay [15], 48.8%; in [16] it was 38.2%; in assay [17], 98.3%. Besides, the growth in assay [18] is 61.5%.

Take `C=CC(=O)N1CCN(c2cccc(Oc3nccc(Nc4nnc(-c5ccc(Br)cc5)s4)n3)c2)CC1`: the growth was 79% in [1]; 88.8% in assay [2]; 92.3% in assay [3]; 62.2% in assay [4]; 25.6% in assay [5]; -2.86% (active) in assay [6]. The growth in [7] was 47.3%; in [8] it was 73.5%; in assay [19] it was 63.4%; in assay [9] it was 78.5%; in assay [10], 22.2%; in assay [11] it was 65.2%. The growth was 75.2% in assay [12]; 74.7% in assay [13]; 74.8% in [14]; 55.8% in assay [15]; 72.7% in assay [16]; 80.6% in assay [17]. Further, the growth in assay [18] was 44.9%.

On to `CCn1cc(C(=O)O)c(=O)c2cc(F)c(N3CCN(CC(=O)Nc4ccc(S(=O)(=O)Nc5nccc(C)n5)cc4)C(C)C3)c(F)c21` (centres undefined), for which the growth in [1] is 103%; in assay [2] it was 97.1%; in [3], 104%; in [4], 103%; in assay [5] it was 104%; in [20], 119%. Also, the growth in assay [6] is 105%; in assay [8] it was 112%; in [9], 105%; in [10], 105%; in assay [11], 111%; in assay [12], 100%. In addition, the growth in [13] is 99%; in assay [14] it was 98.3%; in [15], 104%; in [16] it was 99.2%; in assay [17] it was 114%; in assay [18], 103%.

On to `CCOC(=O)c1cc2c(n1Cc1cc(OC)c(OC)c(OC)c1)-c1nc(N)sc1CCC2`, for which the growth is 62.9% in [1]; 73.4% in assay [2]; 81.7% in assay [3]; 44.3% in assay [4]; 31.9% in assay [5]; 7.85% (active) in assay [6]. The growth in assay [7] was 28%; in assay [8] it was 36.8%; in [19], 40.3%; in assay [9], 79.1%; in assay [10], 24.6%; in assay [11], 69.5%. Also, the growth is 51.6% in assay [12]; 54.9% in [13]; 70.5% in [14]; 26% in assay [15]; 62.5% in [16]; 43.9% in assay [17]. For the same compound, the growth in assay [18] was 25.6%.

`O=C(/C=C(/C=C/c1ccc2[nH]ccc2c1)OB(F)F)/C=C/c1ccc2[nH]ccc2c1`: the growth in assay [1] was -26.6% (active); in assay [2] it was -59.5% (active); in [3], 27.5%; in assay [4] it was -16.5% (active); in [5], 0.421% (active); in assay [6], -68.5% (active). In addition, the growth in [7] was -53.6% (active); in [8], -57.1% (active); in assay [19], -38.4% (active); in assay [9], 3.56% (active); in assay [10], -21.9% (active); in [11], 31.1%. For the same compound, the growth in [12] was 12.2%; in [13], -57.6% (active); in assay [14], 16.7%; in assay [15], -25.4% (active); in assay [16], -7.54% (active); in assay [17], 43.3%. Moreover, the growth in [18] is -27.5% (active).

`COc1cccc(CNc2ccc3ncnc(Nc4ccc(F)c(Cl)c4)c3c2)c1`: the growth in [1] is 69.6%; in assay [2], 71.4%; in [3] it was 34.1%; in assay [4], 82.5%; in [5] it was 78%; in assay [6], 18.6%. The growth is 53.1% in assay [7]; 71.2% in assay [8]; 91.3% in assay [19]; 54.3% in assay [9]; 48.3% in assay [10]; 58.1% in assay [11]. The growth in assay [12] is 68.2%; in assay [13], 65.9%; in [14], 65.6%; in assay [15] it was 79.4%; in [16], 93.8%; in assay [17], 49.2%. For the same compound, the growth in assay [18] is 72.9%.
